# Screens as filed in PubChem BioAssay.
# CASP6 VEID inh – caspase-6 (human) enzyme inhibition; P55212; purified caspase-6, Z-VEID-R110 cleavage fluorescence; inhibition, % at 12.5 µM; hit rate 0.53% among 350,000; AID 686996;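 active means mean inhibition across replicates at least about 35%, with every replicate also reaching that limit, limit read from the data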;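 further: 0% = median of neutral control wells and 100% = no fluorescence left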
# miR-122 sensor – miR-122 inhibition in Huh7 cells | activation (reporter increase), % at 12.5 µM | Huh7 miR-122 Renilla luciferase sensor, 48 h; neutral wells = 0, positive control = 100 | hit rate 0.3% among 340,000;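 active means mean replicate activation score at least 90 and every replicate individually at or above 90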;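 further: higher luciferase means less miR-122 activity so hits act as miR-122 inhibitors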
# MLL AF4-AF9 inh – inhibitors of human MLL-AF4/AF9 interaction; P42568; AlphaScreen, biotin-AF4 peptide binding to FLAG-AF9; inhibition, % at 10 µM; hit rate 0.47% among 350,000;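 active means every replicate reaching a set inhibition limit, whatever the replicate mean, cut at about 25% in these data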;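 further: 0% = plate neutral control median and 100% = total signal loss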
# NSD2 inh – blocks human histone methyltransferase NSD2; NSD2 peptide methylation, AlphaScreen, 120 min; AID 743445; hit rate 0.54% among 310,000; O96028; inhibition, % at 12.5 µM; in the data active means inhibition above about 50%
# Target sequence (O96028 whole entry, looked up): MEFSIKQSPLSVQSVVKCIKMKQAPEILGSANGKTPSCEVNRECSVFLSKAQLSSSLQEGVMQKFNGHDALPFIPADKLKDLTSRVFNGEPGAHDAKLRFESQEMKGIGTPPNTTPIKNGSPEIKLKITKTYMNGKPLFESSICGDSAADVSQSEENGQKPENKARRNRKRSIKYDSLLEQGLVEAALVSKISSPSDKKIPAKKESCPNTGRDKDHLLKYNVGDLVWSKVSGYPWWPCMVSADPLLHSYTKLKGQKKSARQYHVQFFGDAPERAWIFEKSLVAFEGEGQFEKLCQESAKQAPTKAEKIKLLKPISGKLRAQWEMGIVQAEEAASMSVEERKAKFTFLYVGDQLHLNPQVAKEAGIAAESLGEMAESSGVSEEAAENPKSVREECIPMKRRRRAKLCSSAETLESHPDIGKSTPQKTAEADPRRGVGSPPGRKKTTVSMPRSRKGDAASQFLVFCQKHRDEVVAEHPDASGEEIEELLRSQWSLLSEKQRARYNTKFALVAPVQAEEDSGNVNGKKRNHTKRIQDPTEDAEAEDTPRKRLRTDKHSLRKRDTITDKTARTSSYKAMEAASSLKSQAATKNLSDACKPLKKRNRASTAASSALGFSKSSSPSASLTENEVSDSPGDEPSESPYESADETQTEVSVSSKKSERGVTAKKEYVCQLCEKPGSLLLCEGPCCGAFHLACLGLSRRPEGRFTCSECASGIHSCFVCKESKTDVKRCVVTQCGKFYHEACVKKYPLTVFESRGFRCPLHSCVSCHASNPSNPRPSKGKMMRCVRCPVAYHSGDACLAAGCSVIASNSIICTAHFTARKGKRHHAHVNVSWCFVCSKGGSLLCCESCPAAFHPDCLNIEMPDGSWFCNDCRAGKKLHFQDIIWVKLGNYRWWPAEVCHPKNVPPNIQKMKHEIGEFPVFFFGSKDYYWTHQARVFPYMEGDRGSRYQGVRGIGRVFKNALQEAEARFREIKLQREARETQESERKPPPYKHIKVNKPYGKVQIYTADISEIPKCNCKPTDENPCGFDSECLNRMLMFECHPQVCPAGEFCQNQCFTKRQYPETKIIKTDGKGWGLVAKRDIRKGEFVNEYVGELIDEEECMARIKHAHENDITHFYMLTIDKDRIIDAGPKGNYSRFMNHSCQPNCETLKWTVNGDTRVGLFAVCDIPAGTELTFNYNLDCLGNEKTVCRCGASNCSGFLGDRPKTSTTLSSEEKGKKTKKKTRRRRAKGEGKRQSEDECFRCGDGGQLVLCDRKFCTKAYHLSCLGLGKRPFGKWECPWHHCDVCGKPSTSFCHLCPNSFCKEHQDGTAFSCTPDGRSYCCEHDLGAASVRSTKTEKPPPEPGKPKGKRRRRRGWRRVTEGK
# RAD52 anneal inh – RAD52 (human) annealing inhibition; recombinant RAD52 DNA annealing, FRET fluorescence; inhibition, % at 18.7 µM; hit rate 0.46% among 360,000; P43351;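 active means every replicate showing at least 50% inhibition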
# The depositor's hits bear a star; . = no result given; ! = repeats disagree; [ ] = dose if it differs, or a comment. This is a sample that favours compounds with a hit; in the whole collection about 1.5% have one here.
SMILES,CASP6 VEID inh,miR-122 sensor,MLL AF4-AF9 inh,NSD2 inh,RAD52 anneal inh
N[C@@H](Cc1cc(I)c(Oc2ccc(O)c(I)c2)c(I)c1)C(=O)O,3,93*!,-1,.,-11
C[C@H](O)C#Cc1cnc2c(c1)C(=O)N([C@H](C)CO)C[C@@H](C)[C@H](CN(C)C(=O)c1ccncc1)O2,-2,-1[16.7 µM],-3,.,3
CCN(CC)c1ccc(C(NC(=O)C(C)C)c2ccc3cccnc3c2O)cc1 (configuration not stated),.,-7,29*,1,-14
Cc1ccc(-c2oc3ncnc(N)c3c2-c2ccc(C)cc2)cc1,.,-11,.,-1,.
O=C(NCCCn1ccnc1)C1CC(c2ccccc2Cl)=NO1 (configuration not stated),-12,-9,28*,27,-4
Cc1noc(C)c1NC(=O)N(C)C[C@H]1Oc2ccc(NC(=O)CCCN(C)C)cc2CC(=O)N([C@@H](C)CO)C[C@@H]1C,-2,11[16.7 µM],31*,.,8
O=C(Nc1ccccc1)C1=C[C@@H](c2ccc3c(c2)Cc2ccccc2-3)C[C@@H](OCCCCO)O1,2,.,7,.,52*
c1ccc(CNc2nnnn2-c2ccccc2)cc1,.,128*,.,0,.
C=C(C)C(=O)Nc1cccc(C2=NOC3(C2)C[C@@H](C(N)=O)N(C(=O)/C=C/CC)C3)c1 (some centres not stated),44*,0,-44,.,-12
O=C1Nc2ccc([N+](=O)[O-])cc2OC1CCN1CCN(Cc2ccc3c(c2)OCO3)CC1 (configuration not stated),-3,153*,19,6,-49
N#Cc1cnn2c1nc(N1CCCCC1)c1ccccc12,.,134*,.,0,.
CN(C)c1ccc(-c2c(-c3ccc4c(c3)OCO4)noc2-c2ccsc2)cn1,.,-4,.,.,.
CC1OC(OCC2OC(Oc3c(-c4ccc(O)cc4)oc4cc(O)cc(O)c4c3=O)C(O)C(O)C2O)C(O)C(O)C1O (configuration not stated),54*,5,0,.,-4
COc1ccc(NS(=O)(=O)c2cc(NC(=O)CCNC(=O)c3ccco3)ccc2OC)cc1,1,50,25*,-2,6
CC(=O)N1[C@@H]2c3ccc(-c4ccccc4)c(=O)n3C[C@H]1[C@H](CO)[C@H]2C(=O)N1CCN(C)CC1,-1,0[16.7 µM],-1,.,4
O=C(O)c1cc([N+](=O)[O-])cc2c1C=Cc1ccccc1O2,38*,.,-1,4,-3
Cc1ccc(S(=O)(=O)N2C[C@@H](O)COC[C@@H]3O[C@H](CC(=O)NCC4CCCCC4)CC[C@H]32)cc1,-2,0[16.7 µM],1,.,27
C[C@@H]1CCCCO[C@H](CN(C)Cc2ccccc2)[C@@H](C)CN([C@@H](C)CO)C(=O)c2cc(NS(=O)(=O)c3ccc(Cl)cc3)ccc2O1,-1,-3[16.7 µM],6,.,64*
CCN1CC(=O)N2[C@H](CO)[C@@H](c3ccc(Br)cc3)[C@@H]2C1,-4,.,0,.,-15
CC(C)NC(=O)Nc1ccc2c(c1)C(=O)N([C@H](C)CO)C[C@H](C)[C@@H](CN(C)C(=O)Nc1cccc3ccccc13)OCCCC[C@H](C)O2,-1,-3[16.7 µM],0,.,5
O=C(CCl)N1c2ccccc2Sc2ccc3ccccc3c21,.,-6,.,0,.
Cc1sc(N/N=C/c2ccco2)nc1-c1ccccc1,-2,.,25*,2,-4
O=C(C[C@@H]1CC[C@H]2[C@@H](COC[C@@H](O)CN2S(=O)(=O)c2ccc(F)cc2)O1)NCC1CCCCC1,-2,-2[16.7 µM],31*,.,70*
Cc1ccc2c(CN3CCCCC3)cc(=O)oc2c1C,-2,-4,0,1,-10
CCOc1ccc(S(=O)(=O)NCc2ccco2)c2ccccc12,10,122*,2,5,-50
SMILES,CASP6 VEID inh,miR-122 sensor,MLL AF4-AF9 inh,NSD2 inh,RAD52 anneal inh
Cc1noc(C)c1NC(=O)Nc1ccc2c(c1)C(=O)N([C@@H](C)CO)C[C@@H](C)[C@@H](CN(C)C(=O)Cc1ccccc1)OCCCC[C@@H](C)O2,0,8[16.7 µM],2,.,6
C[C@@H]1CN([C@H](C)CO)C(=O)c2cc(NC(=O)c3ccccc3)ccc2O[C@@H](C)CCCCO[C@H]1CN(C)C(=O)Nc1ccccc1,2,13[16.7 µM],-1,.,-39
CCN1CCN(C(=O)c2ccc(CS(=O)(=O)Cc3ccccc3Cl)o2)CC1,63*,-4,-2,5,-15
Cc1ccccc1Nc1c(-c2ccccn2)nc2ccccn12,0,-4,42*,11,15
Cc1ccc(-c2nnc(SCC(=O)N3c4ccccc4NC(=O)C3(C)C)n2N)cc1,.,2,.,-2,.
Cc1ccc(C)c(S(=O)(=O)/N=C2\C=C(NS(=O)(=O)c3ccccc3)C(=O)c3ccccc32)c1,25,17,-1,97*,-9
COc1ccc(NC(=O)N[C@@H]2C=C[C@H](CC(=O)NCc3ccccn3)O[C@@H]2CO)cc1,2,.,-1,.,-17
Cc1cc(NS(=O)(=O)c2ccc(NC(=O)CSc3nnc(-c4ccc(Cl)cc4)n3Cc3ccco3)cc2)nc(C)n1,.,.,.,0,.
C[C@@H]1CN([C@@H](C)CO)C(=O)c2cc(-c3ccncc3)cnc2O[C@H]1CN(C)C(=O)C1CCCCC1,-3,-2[16.7 µM],-3,.,-3
O=C(CSc1nc(O)c(Cc2ccccc2)c(=O)[nH]1)Nc1nnc(SCc2ccccc2)s1,51*,-5,-4,31,-11
COc1ccc(-c2ccc3c(c2)[C@@H]2[C@@H](CCN2C(=O)NC2CCCCC2)[C@@H](CO)N3C)cc1,-1,1[16.7 µM],7,.,11
COc1ccc2c3c([nH]c2c1)[C@@H](CO)NCC31CCN(C(=O)Nc2ccccc2F)CC1,.,.,10,.,68*
C[C@H]1CN([C@@H](C)CO)S(=O)(=O)c2ccc(C#Cc3ccc(F)cc3)cc2O[C@H]1CN(C)C(=O)CN(C)C,0,-11[16.7 µM],19,.,71*
C[C@H](CO)N1C[C@H](C)[C@@H](CN(C)C(=O)Nc2ccc3c(c2)OCO3)Oc2ccc(NC(=O)Nc3ccccc3)cc2C1=O,.,1[16.7 µM],.,.,.
Cc1noc(C)c1NC(=O)N(C)C[C@@H]1Oc2ccc(NC(=O)Nc3ccc4c(c3)OCO4)cc2C(=O)N([C@H](C)CO)C[C@@H]1C,2,2[16.7 µM],2,.,20
COc1ccc(NC(=O)N2C[C@@H]3N[C@H](C2)C3c2ccc(-c3cccc(F)c3)cc2)cc1 (some centres not stated),-1,.,11,.,-6
C=C(C)C(=O)Nc1cccc(C2=NOC3(C2)C[C@H](C(N)=O)N(C(=O)COc2ccc(Cl)cc2)C3)c1 (some centres not stated),51*,.,-19,.,-4
COc1cccc(C(=O)Oc2cc3c4c(c2)C(C)=CC(C)(C)N4C(=O)C3=O)c1,2,.,26*,4,4
COc1ccc(S(=O)(=O)N(C)C[C@H]2OCCCC[C@H](C)Oc3ccc(NS(C)(=O)=O)cc3C(=O)N([C@H](C)CO)C[C@H]2C)cc1,3,-2[16.7 µM],0,.,-10
O=S(=O)(c1cccc(F)c1)N1[C@@H]2CNC[C@H]1C2c1ccc(-c2cccc(F)c2)cc1 (some centres not stated),0,.,-3,.,43
Cc1sc2nc[nH]c(=O)c2c1-c1ccc(F)cc1,0,3,0,-6,-24
CCN1[C@@H]2c3ccc(-c4ccccc4F)c(=O)n3C[C@H]1[C@H](CO)[C@H]2C(=O)NCCOC,1,3[16.7 µM],2,.,-11
CCc1cccc(CC)c1NC(=O)COC(=O)C1(c2ccc(Cl)cc2)CCCC1,.,113*,.,4,.
CN(C)CC#Cc1ccc([C@@H]2[C@@H](CO)N3CCCCN(C(=O)Nc4cc(F)ccc4F)C[C@H]23)cc1,-1,2[16.7 µM],5,.,22
COCC#Cc1ccc2c(c1)O[C@H](CN(C)S(=O)(=O)c1ccc(OC)cc1)[C@@H](C)CN([C@H](C)CO)S2(=O)=O,-2,48[16.7 µM],3,.,-9
Cc1c(/C=N/Nc2nc3ccccc3[nH]2)c2ccccc2n1C,-5,-21,25*,5,-12
